{"source": "PubChem BioAssay (NCATS)", "note": "Several values for one entry are separate records, joined by “and”; a condition that tells them apart may be missing. Equal values may be shown once. Activity calls are given as the source filed them. The call rests on the fitted dose curve; in most records, active means well fitted activation curve with a large enough effect; inconclusive means small, poorly fitted or top-dose-only effect; inactive means no such curve, though single readings can be large or run the other way."}
{"biological_target": "Cytochrome P450 3A4 (Homo sapiens) (UniProt P08684)", "sequence (P08684 whole entry, looked up)": "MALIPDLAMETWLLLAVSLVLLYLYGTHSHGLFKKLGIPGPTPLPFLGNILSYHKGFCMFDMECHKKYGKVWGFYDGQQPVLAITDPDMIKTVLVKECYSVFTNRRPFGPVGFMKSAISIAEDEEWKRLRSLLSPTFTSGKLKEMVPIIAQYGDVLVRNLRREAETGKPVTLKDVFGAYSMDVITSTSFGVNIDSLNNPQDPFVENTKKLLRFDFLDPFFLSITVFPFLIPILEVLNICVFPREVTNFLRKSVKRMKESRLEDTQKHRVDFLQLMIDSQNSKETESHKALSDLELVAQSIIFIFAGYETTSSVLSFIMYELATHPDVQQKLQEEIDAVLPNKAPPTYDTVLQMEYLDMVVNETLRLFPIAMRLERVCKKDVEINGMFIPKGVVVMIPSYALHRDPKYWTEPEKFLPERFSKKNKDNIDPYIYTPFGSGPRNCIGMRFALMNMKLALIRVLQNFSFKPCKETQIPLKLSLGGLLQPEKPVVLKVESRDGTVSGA", "experiment": "qHTS Assay for Activators of Cytochrome P450 3A4 (AID 885); further: nearly all actives have a fitted effect of over 65% in size", "conditions": "recombinant CYP3A4, Luciferin-PPXE luminescence, 60 min; series mostly up to 57.1 µM; activity change, positive = activation: at the top concentration", "summary_of_the_method": "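Signal was normalized against complete inhibition by 57 uM ketoconazole. The reaction used 20nM CYP3A4 with 25uM Luciferin-PPXE, 10-min compound preincubation and a 60-min NADPH-supported step at RT.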"}
{"smiles": "COC(=O)c1cccc(C23CC4(C2)[C@H](CN(CC2CCCCC2)[C@@H]4c2ccccc2)C3c2ccccc2)c1", "note": "(stereo partly drawn)", "activity change, positive = activation": "-68.3% (inactive)"}
{"smiles": "CN1C[C@@H]2C(c3ccc(Cl)nc3)C3(c4cccnc4)CC2(C3)[C@H]1c1ccccc1", "note": "(stereo partly drawn)", "activity change, positive = activation": "-76.4% (inactive)"}
{"smiles": "[C-]#[N+]/C(C#N)=C\\c1cc(C(C)(C)C)c(O)c(C(C)(C)C)c1", "activity change, positive = activation": "-112% (inactive)"}
{"smiles": "CNC1=C(Cl)C(=O)c2ccncc2C1=O", "activity change, positive = activation": "-123% (inactive)"}
{"smiles": "COCCN=C1OC(=O)N2C(=O)C3=C4C(C[C@H]5C(=O)N(CC(=O)OC)C(=O)[C@H]5[C@H]4[C@@]12Cc1ccccc1)[C@H]1C(=O)N(CC(=O)OC)C(=O)[C@H]1[C@H]3C", "note": "(stereo partly drawn)", "activity change, positive = activation": "-72.6% (inactive)"}
{"smiles": "CCC1=C(OC(=O)N(CC)CC)N2C(=O)OC(=NCCOC)[C@]2(Cc2ccccc2)[C@H]2C1=CC[C@H]1C(=O)NC(=O)[C@H]12", "activity change, positive = activation": "-86.7% (inactive)"}
{"smiles": "COC(=O)c1ccc(C(NC(=O)OCc2ccccc2)/C(=C/[C@@H](C)C(=O)NCc2cc(C)on2)c2cccnc2)cc1", "note": "(stereo partly drawn)", "activity change, positive = activation": "-99% (inactive)"}
{"smiles": "COC(=O)[C@@H]1C[C@@]2(O)[C@@H](O)[C@@H](O)[C@@H](O)C[C@H]2N1CC(c1ccccc1)c1ccccc1", "activity change, positive = activation": "-72.1% (inactive)"}
{"smiles": "COC(=O)[C@@H]1C[C@@]2(O)[C@@H](O)[C@@H](O)[C@@H](O)C[C@H]2N1Cc1cc(OC)cc(OC)c1", "activity change, positive = activation": "-78.5% (inactive)"}
{"smiles": "CCCNC(=O)OC[C@@H]1O[C@H](CCO/N=C(\\C)CCN2CCCCc3nc(C)c(C)cc32)C=C[C@@H]1Oc1ccc(OC)cc1", "activity change, positive = activation": "-95.5% [at 11.4 µM] (inactive)"}
{"smiles": "O=C1[C@H]2[C@H]3[C@H](O)[C@H](O)C/C(=N/OCc4ccccc4)[C@@H]3CC[C@@H]2C(=O)N1Cc1ccc2c(c1)OCO2", "activity change, positive = activation": "-100% [at 11.4 µM] (inactive)"}
{"smiles": "COC(=O)[C@@H]1C[C@H]2CC[C@H](O)C[C@H]2N1Cc1ccc(Cl)cc1", "activity change, positive = activation": "-82.4% (inactive)"}
{"smiles": "O=C1[C@H]2[C@H]3[C@H](O)[C@H](O)C/C(=N/OC[C@@H](O)COCc4ccco4)[C@H]3CC[C@@H]2C(=O)N1Cc1ccc2c(c1)OCO2", "activity change, positive = activation": "-88.1% [at 11.4 µM] (inactive)"}
{"smiles": "COC(=O)NC(c1ccco1)C(C(C)=O)C(=O)OC", "note": "(stereo not drawn)", "activity change, positive = activation": "-66.9% [at 11.4 µM] (inactive)"}
{"smiles": "COC(=O)c1cccc(C23CC4(C2)[C@H](CN(Cc2cccnc2)[C@@H]4c2ccccc2)C3c2ccc(Cl)nc2)c1", "note": "(stereo partly drawn)", "activity change, positive = activation": "-70.9% (inactive)"}
{"smiles": "CCC1=C(OC(=O)N(CC)CC)N2C(=O)OC(=NCC(=O)OC)[C@]2(Cc2ccccc2)[C@H]2C1=CC[C@H]1C(=O)N(C)C(=O)[C@H]12", "activity change, positive = activation": "-94.1% (inactive)"}
{"smiles": "COC(=O)c1ccc(C23CC4(C2)[C@H](CN(Cc2cccnc2)[C@@H]4c2ccccc2)C3c2ccccc2)cc1", "note": "(stereo partly drawn)", "activity change, positive = activation": "-113% (inactive)"}
{"smiles": "COC(=O)N1[C@H](Cc2ccccc2)C=C[C@]1(C)C(=O)NCc1ccc(N(C)C)cc1", "activity change, positive = activation": "-77.3% (inactive)"}
{"smiles": "COC(=O)c1ccc(C(NC(=O)OCc2ccccc2)/C(C)=C/[C@@H](C)C(=O)NCc2cc(F)cc(F)c2)cc1", "note": "(stereo partly drawn)", "activity change, positive = activation": "-87.9% (inactive)"}
{"smiles": "CC1(C(=O)NCCCNc2ncc(C(F)(F)F)cc2Cl)C=CC2(CCCCC2)N1C(=O)c1ccccc1", "note": "(stereo not drawn)", "activity change, positive = activation": "-110% (inactive)"}
{"smiles": "CCC1=C(OC(=O)N(CC)CC)N2C(=O)OC(=NCc3ccccc3)[C@]2(C)[C@H]2C1=CC[C@H]1C(=O)N(CC)C(=O)[C@H]12", "activity change, positive = activation": "-87.9% (inactive)"}
{"smiles": "CCC1=C2CC[C@H]3C(=O)N(CC(=O)OC)C(=O)[C@H]3[C@H]2[C@@]2(Cc3ccccc3)C(=NCCOC)OC(=O)N2C1=O", "activity change, positive = activation": "-69.5% (inactive)"}
{"smiles": "CO[C@@H]1COC(=O)C/C=C\\[C@H](C)[C@@H](NS(=O)(=O)c2ccc(C)cc2)COC(=O)C/C=C\\[C@@H]1C", "activity change, positive = activation": "-70.4% [at 11.4 µM] (inactive) and -70.5% [at 11.4 µM] (inactive)"}
{"smiles": "C/C(CCC(=O)OC[C@@H]1O[C@H](C#Cc2ccccc2)C=C[C@@H]1Oc1ccc(C)cc1)=N/OC[C@@H](O)[C@H]1O[C@H]2OC(C)(C)O[C@H]2[C@@H]1O", "activity change, positive = activation": "-117% [at 11.4 µM] (inactive)"}
{"smiles": "CCC1=C2CC[C@H]3C(=O)N(CC)C(=O)[C@H]3[C@H]2[C@@]2(C)C(=NCCc3c[nH]c4ccccc34)OC(=O)N2C1=O", "activity change, positive = activation": "-101% (inactive)"}
{"smiles": "CCC1=C(OC(=O)N(CC)CC)N2C(=O)OC(=NCC(=O)OC)[C@]2(C)[C@H]2C1=CC[C@H]1C(=O)N(C)C(=O)[C@H]12", "activity change, positive = activation": "-68% (inactive)"}
{"smiles": "CCC1=C2CC[C@H]3C(=O)N(c4ccccc4)C(=O)[C@H]3[C@H]2[C@@]2(Cc3ccccc3)C(=NCCOC)OC(=O)N2C1=O", "activity change, positive = activation": "-73.5% (inactive)"}
{"smiles": "CCC1=C2CC[C@H]3C(=O)N(CC)C(=O)[C@H]3[C@H]2[C@@]2(C)C(=O)N(CC(=O)OC)C(=O)N2C1=O", "activity change, positive = activation": "-62.1% (inactive)"}
